Laboratory results as given in PubChem BioAssay (EPA / NIEHS).
A structure can be active in one record and inactive in another. Calls of active or inactive are those of the source. The calls were made as follows: active = hit-call score of the fitted dose curve at least 0.9, where 1 is the maximum; inactive = score below 0.9.

What follows are compounds tested on Collagen IV, COL4A1 (gene 1282) (assay: BSK_MyoF_CollagenIV: BioMAP Diversity Plus: MyoF Assay for Collagen IV Biomarker Activity (AID 2284247)). Conditions: primary human lung fibroblasts.
Experimental: BSK_MyoF is a cell-based, multiplexed-readout assay that uses lung fibroblasts, […], with measurements taken at 24 hours after chemical dosing in a microplate: 96-well plate.BSK_MyoF_CollagenIV is an assay component measured in the BSK_MyoF assay. It measures Collagen IV antibody related to regulation of gene expression using ELISA technology.Data from the assay component BSK_MyoF_CollagenIV was analyzed at the endpoint, BSK_MyoF_CollagenIV, in the positive analysis fitting direction relative to DMSO as the negative control and baseline of activity. Using a type of binding reporter, gain or loss-of-signal activity can be used to understand protein changes. To generalize the intended target to other relatable targets, this assay endpoint is annotated to the 'cell adhesion molecules' intended target family, where the subfamily is 'collagen'.
The levels of cell surface (or secreted, indicated by the prefix "s") biomarker endpoints were measured by ELISA. Overt cytotoxicity to cells in confluent adherent cultures (all systems other than the BT system) was assessed by measuring total protein levels using sulforhodamine B (SRB) staining in parallel cultures at the time of biomarker measurements, indicated as SRB endpoints. For proliferation assays for adherent cell types, individual cell types are cultured at sub-confluence and relative cell numbers quantified by SRB staining at time points optimized for each system (48 h: 3C and CASM3C systems; 72 h: BT and HDF3CGF systems; 96 h: SAg system). SRB was performed by staining cells with 0.1% SRB after fixation with 10% TCA and reading wells at 560 nm.Viability and proliferation of PBMC (T cells) was quantified by Alamar Blue reduction for the SAg and BT systems. For PBMC viability (referred to as PBMC Cytotoxicity within the assay endpoint names), cells were plated (75,000/well in a 96-well plate) and then chemical samples added for 1 h before addition of activators, SEB and TSST-1 (20 ng/mL final concentration each). Cells were incubated for 90 h. Then, Alamar Blue (20 uL/well) (Invitrogen, Cat DAL1100) was added for 6 h, and the plates were read with a fluorescence microplate reader at 546/580 nm (excitation/emission). For PBMC proliferation, cells were plated and activated as above but incubated for only 16 h prior to addition of Alamar Blue. Plates were read after 6 h.
With `C=CC(=O)OCCC(F)(F)C(F)(F)C(F)(F)C(F)(F)C(F)(F)C(F)(F)C(F)(F)C(F)(F)F` the outcome was “inactive”. In the case of `O=C(O)CCC(F)(F)C(F)(F)C(F)(F)C(F)(F)C(F)(F)F`, the outcome is reported as “inactive”. For `COc1cc(OC)nc(NC(=O)NS(=O)(=O)Nc2ccccc2C(=O)N(C)C)n1`, the outcome was “inactive”. For `O=C1c2ccc(O)c(O)c2C(=O)c2c(O)ccc(O)c21`, the outcome was “inactive”. `Oc1cc2ccccc2cc1O` was tested, and the outcome was “inactive”. For `O=C(NCc1ncc(C(F)(F)F)cc1Cl)c1c(Cl)cccc1Cl`, the outcome was “inactive”. In the case of `O=C(NO)c1ccccc1`, the outcome is reported as “inactive”. In the case of `CCCCCc1ccc(O)cc1`, the AC50 is reported as 20 µM (active). With `O=C(CC(=O)C(F)(F)C(F)(F)C(F)(F)F)c1cccs1` the AC50 was 8.25 µM (active) and the outcome was “inactive”. With `COC1=CC(=O)C[C@@H](C)[C@]12Oc1c(Cl)c(OC)cc(OC)c1C2=O` the outcome was “inactive”. With `C=CC(C)(CCC=C(C)C)OC(C)=O` (centres undefined) the outcome was “inactive”. `C=CC(=C)CC/C=C(\C)CCC=C(C)C` was tested, and the outcome was “inactive”. With `CC1=NN(c2ccccc2)C(=O)C1` the outcome was “inactive”. For `O=C1OC2(c3ccccc31)c1cc(I)c(O)c(I)c1Oc1c2cc(I)c(O)c1I`, the AC50 was 3.8 µM (active). For `CC(C)(C)c1ccc(O)c(O)c1`, the AC50 was 16 µM (active). `C[C@]12CC[C@@H]3c4ccc(O)cc4CC[C@H]3[C@@H]1C[C@@H](O)[C@@H]2O` was tested, and the outcome was “inactive”. In the case of `Cc1cccc2c1ccc1ccccc12`, the outcome is reported as “inactive”. For `CCOC(=O)CN[C@@H](C(=O)N1CC[C@H]1C(=O)NCc1ccc(/C(N)=N/O)cc1)C1CCCCC1`, the outcome was “inactive”. `CCCCC(CC)C(=O)OCCOCCOCCOCCOC(=O)C(CC)CCCC` (centres undefined) was tested, and the outcome was “inactive”. `Cc1ccc(C(=O)c2ccccc2)cc1` was tested, and the AC50 was 20 µM (active). With `OCCN1CN(CCO)CN(CCO)C1` the outcome was “inactive”. In the case of `CN(CCO)S(=O)(=O)C(F)(F)C(F)(F)C(F)(F)C(F)(F)C(F)(F)C(F)(F)C(F)(F)C(F)(F)F`, the outcome is reported as “inactive”. In the case of `CC[N+](CC)(CC)Cc1ccccc1`, the outcome is reported as “inactive”. For `O=C(O)CCC(F)(F)C(F)(F)C(F)(F)C(F)(F)C(F)(F)C(F)(F)F`, the outcome was “inactive”. With `O=S(=O)(O)C(F)(F)C(F)(F)C(F)(F)C(F)(F)C(F)(F)C(F)(F)C(F)(F)C(F)(F)C(F)(F)C(F)(F)F` the outcome was “inactive”. For `Cc1ccc(N=Nc2c(O)ccc3ccccc23)c(C)c1`, the outcome was “inactive”. `OCC(F)(F)C(F)(F)C(F)(F)C(F)(F)C(F)(F)C(F)(F)C(F)(F)C(F)(F)C(F)(F)C(F)(F)C(F)(F)F` was tested, and the outcome was “inactive”. For `O=C(O)C(F)(F)OC(F)(F)C(F)(F)OC(F)(F)C(F)(F)OC(F)(F)C(F)(F)C(F)(F)C(F)(F)F`, the outcome was “inactive”. For `Clc1ccc(Nc2nnc(Cc3ccncc3)c3ccccc23)cc1`, the outcome was “inactive”. For `O=P(O)(O)CCC(F)(F)C(F)(F)C(F)(F)C(F)(F)C(F)(F)C(F)(F)C(F)(F)C(F)(F)F`, the outcome was “inactive”. For `CCCCCCCCCCCCCCCCCC[N+](C)(C)Cc1ccccc1`, the outcome was “inactive”. In the case of `CN(C)c1ccc(C(=C2C=CC(=[N+](C)C)C=C2)c2ccccc2)cc1`, the AC50 is reported as 1.55 µM (active). `C=COC(=O)C(C)(C)CCCCCC` was tested, and the AC50 was 29.7 µM (active). With `NC(=NCCCCCCN=C(N)/N=C(\N)Nc1ccc(Cl)cc1)/N=C(\N)Nc1ccc(Cl)cc1` the AC50 was 8.69 µM (active). For `O=P(O)(O)CCC(F)(F)C(F)(F)C(F)(F)C(F)(F)C(F)(F)C(F)(F)F`, the outcome was “inactive”. `COCN(COC)c1nc(N(COC)COC)nc(N(COC)COC)n1` was tested, and the outcome was “inactive”. `CN(Cc1cnc2nc(N)nc(N)c2n1)c1ccc(C(=O)N[C@@H](CCC(=O)O)C(=O)O)cc1` was tested, and the outcome was “inactive”. `COc1cccc(O)c1` was tested, and the outcome was “inactive”.
